In ChEMBL document CHEMBL2218924, “A broad activity screen in support of a chemogenomic map for kinase signalling research and drug discovery” (Biochem J, 2013) one finds residual activity data, which are given here for six compounds.

The target in test [1] is Insulin receptor (Homo sapiens) (UniProt P06213). Conditions: at 1 µM.
The target is the same in test [2]. Conditions: at 10 µM.
Test [3] deals with Interleukin-1 receptor-associated kinase 1 (Homo sapiens) (UniProt P51617). Conditions: at 1 µM.
Sequence of Interleukin-1 receptor-associated kinase 1 (Homo sapiens) (P51617 whole entry, looked up): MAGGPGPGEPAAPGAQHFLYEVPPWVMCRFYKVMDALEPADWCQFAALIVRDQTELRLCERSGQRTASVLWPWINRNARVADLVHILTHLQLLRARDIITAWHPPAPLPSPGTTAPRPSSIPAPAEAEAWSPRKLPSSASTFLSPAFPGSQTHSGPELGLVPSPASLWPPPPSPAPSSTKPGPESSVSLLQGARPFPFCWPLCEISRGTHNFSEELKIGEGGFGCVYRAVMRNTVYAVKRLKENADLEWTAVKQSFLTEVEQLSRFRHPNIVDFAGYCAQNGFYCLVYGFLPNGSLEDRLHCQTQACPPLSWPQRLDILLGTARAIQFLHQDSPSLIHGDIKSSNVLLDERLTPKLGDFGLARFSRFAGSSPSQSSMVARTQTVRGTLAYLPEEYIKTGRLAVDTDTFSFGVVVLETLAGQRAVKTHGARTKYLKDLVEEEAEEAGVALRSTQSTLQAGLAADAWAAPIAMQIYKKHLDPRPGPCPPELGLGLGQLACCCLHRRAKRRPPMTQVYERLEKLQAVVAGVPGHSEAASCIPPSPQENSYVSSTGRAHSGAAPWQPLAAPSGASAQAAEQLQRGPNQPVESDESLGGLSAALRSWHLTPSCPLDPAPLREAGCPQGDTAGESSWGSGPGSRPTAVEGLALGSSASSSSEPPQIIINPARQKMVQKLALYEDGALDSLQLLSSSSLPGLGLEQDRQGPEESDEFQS
For test [4] the target is unchanged. Conditions: at 10 µM.
Test [5] concerns the target T1, Interleukin-1 receptor-associated kinase 4 (Homo sapiens) (UniProt Q9NWZ3).
T1 sequence (whole entry): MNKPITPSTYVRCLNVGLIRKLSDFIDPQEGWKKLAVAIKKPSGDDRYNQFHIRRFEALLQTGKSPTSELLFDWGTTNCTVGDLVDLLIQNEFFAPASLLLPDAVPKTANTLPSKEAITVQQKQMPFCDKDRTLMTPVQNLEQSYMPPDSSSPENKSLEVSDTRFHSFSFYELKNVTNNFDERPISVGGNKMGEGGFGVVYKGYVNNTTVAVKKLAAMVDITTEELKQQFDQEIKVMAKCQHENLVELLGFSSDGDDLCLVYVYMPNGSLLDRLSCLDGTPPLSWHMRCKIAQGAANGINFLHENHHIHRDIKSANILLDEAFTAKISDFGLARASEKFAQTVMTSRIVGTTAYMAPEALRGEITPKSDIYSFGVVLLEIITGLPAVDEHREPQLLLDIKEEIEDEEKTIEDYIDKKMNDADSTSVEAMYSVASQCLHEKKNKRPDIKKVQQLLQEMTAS
Conditions: at 1 µM.

Test [6] deals with T1, Interleukin-1 receptor-associated kinase 4 (Homo sapiens). Conditions: at 10 µM.
The target in test [7] is Insulin receptor-related protein (Homo sapiens) (UniProt P14616). Conditions: at 1 µM.
For test [8] the target is unchanged. Conditions: at 10 µM.
Test [9] addresses T2, Tyrosine-protein kinase ITK/TSK (Homo sapiens) (UniProt Q08881).
T2 sequence (whole entry): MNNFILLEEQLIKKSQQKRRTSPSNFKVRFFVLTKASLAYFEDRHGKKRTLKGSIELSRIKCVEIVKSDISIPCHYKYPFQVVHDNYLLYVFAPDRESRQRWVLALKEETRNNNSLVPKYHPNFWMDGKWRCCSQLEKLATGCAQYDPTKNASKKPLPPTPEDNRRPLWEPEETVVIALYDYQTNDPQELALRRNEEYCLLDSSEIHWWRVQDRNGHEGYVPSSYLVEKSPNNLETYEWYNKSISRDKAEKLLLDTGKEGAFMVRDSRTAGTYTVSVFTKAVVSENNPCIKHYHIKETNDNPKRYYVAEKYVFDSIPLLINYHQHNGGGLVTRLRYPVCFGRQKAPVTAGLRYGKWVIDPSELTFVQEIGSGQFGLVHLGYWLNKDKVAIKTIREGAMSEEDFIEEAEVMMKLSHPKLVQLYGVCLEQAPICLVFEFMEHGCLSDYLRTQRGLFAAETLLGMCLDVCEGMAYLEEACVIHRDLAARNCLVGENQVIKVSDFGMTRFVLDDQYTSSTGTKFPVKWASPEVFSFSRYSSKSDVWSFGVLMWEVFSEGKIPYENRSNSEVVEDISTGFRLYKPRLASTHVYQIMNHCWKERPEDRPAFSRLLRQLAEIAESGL
Conditions: at 1 µM.

Test [10] deals with T2, Tyrosine-protein kinase ITK/TSK (Homo sapiens). Conditions: at 10 µM.
For test [11], the target named is Tyrosine-protein kinase JAK2 (Homo sapiens) (UniProt O60674). Conditions: at 1 µM.
Sequence of Tyrosine-protein kinase JAK2 (Homo sapiens) (O60674 whole entry): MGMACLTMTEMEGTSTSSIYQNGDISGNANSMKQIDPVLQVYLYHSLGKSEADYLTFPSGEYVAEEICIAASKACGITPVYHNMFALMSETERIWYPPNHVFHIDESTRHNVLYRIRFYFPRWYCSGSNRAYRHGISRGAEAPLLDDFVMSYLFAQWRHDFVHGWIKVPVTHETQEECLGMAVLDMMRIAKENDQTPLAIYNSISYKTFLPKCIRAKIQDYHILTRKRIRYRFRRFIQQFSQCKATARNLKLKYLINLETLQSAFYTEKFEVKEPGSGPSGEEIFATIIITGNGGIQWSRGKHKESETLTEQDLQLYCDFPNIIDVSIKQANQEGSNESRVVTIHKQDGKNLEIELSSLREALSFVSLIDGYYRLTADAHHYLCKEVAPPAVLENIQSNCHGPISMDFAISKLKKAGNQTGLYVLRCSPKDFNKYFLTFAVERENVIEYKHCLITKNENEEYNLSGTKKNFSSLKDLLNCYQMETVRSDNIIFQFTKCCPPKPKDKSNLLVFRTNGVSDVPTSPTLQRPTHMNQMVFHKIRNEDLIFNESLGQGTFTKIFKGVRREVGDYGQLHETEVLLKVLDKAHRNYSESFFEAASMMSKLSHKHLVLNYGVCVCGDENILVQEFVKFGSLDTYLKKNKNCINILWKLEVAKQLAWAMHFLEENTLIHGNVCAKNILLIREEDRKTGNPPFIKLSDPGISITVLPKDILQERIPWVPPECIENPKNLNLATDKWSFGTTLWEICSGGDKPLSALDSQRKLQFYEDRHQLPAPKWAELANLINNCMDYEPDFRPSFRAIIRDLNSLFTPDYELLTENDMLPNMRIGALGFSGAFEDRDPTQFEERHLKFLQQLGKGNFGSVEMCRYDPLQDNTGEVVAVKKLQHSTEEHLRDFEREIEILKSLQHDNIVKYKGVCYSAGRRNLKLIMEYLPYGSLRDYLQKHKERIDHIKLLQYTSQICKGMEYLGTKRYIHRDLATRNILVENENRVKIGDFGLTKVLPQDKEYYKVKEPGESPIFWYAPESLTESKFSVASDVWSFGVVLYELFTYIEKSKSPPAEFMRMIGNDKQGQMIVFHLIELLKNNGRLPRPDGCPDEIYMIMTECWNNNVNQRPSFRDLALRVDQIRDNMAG
Test [12] has the same target. Conditions: at 10 µM.
The target in test [13] is T3, Tyrosine-protein kinase JAK3 (Homo sapiens) (UniProt P52333).
T3 sequence (whole entry): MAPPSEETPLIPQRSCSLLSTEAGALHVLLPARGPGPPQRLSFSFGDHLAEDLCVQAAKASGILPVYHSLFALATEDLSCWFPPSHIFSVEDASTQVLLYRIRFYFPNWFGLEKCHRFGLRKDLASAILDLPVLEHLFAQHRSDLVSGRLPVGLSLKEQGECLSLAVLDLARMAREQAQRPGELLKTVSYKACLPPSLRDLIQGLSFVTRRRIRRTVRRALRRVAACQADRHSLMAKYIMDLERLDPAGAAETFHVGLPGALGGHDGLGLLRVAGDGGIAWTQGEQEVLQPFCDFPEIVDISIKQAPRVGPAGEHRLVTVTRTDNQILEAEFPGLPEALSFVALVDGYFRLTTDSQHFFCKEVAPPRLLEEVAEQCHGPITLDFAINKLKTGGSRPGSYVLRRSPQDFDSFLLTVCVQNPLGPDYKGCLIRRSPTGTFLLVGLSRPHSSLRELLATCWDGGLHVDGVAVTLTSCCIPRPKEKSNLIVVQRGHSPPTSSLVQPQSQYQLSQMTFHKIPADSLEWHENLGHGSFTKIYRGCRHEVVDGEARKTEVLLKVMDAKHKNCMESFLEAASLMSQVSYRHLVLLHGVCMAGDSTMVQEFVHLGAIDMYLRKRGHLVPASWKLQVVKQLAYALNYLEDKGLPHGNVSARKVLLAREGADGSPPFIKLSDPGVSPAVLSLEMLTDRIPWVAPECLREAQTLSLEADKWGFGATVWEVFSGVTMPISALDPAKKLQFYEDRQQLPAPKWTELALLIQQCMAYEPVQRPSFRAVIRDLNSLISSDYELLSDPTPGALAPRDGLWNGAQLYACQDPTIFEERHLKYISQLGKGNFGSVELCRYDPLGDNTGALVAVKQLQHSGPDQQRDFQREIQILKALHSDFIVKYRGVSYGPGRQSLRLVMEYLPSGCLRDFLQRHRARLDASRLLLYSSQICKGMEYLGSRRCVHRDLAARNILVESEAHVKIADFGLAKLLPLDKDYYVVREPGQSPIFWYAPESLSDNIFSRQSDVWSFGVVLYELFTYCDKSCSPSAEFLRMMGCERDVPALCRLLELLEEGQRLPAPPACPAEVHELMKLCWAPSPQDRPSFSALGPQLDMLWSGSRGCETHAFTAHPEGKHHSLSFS
Conditions: at 1 µM.

The target in test [14] is T3, Tyrosine-protein kinase JAK3 (Homo sapiens). Conditions: at 10 µM.
The target in test [15] is Mitogen-activated protein kinase 8 (Homo sapiens) (UniProt P45983). Conditions: at 1 µM.
Sequence of Mitogen-activated protein kinase 8 (Homo sapiens) (P45983 whole entry): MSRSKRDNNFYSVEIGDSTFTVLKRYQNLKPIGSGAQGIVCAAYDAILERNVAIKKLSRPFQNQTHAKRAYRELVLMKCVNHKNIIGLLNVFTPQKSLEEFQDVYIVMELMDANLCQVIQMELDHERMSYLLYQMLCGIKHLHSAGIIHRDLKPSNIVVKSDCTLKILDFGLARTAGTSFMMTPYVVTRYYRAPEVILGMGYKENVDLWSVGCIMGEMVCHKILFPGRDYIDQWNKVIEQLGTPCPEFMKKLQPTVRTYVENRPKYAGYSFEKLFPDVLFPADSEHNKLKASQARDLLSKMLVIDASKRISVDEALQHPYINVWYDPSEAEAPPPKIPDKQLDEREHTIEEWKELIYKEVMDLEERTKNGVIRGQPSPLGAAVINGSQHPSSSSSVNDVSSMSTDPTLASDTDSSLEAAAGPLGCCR
Test [16] has the same target. Conditions: at 10 µM.
The target in test [17] is Mitogen-activated protein kinase 9 (Homo sapiens) (UniProt P45984). Conditions: at 1 µM.
Sequence of Mitogen-activated protein kinase 9 (Homo sapiens) (P45984 whole entry, looked up): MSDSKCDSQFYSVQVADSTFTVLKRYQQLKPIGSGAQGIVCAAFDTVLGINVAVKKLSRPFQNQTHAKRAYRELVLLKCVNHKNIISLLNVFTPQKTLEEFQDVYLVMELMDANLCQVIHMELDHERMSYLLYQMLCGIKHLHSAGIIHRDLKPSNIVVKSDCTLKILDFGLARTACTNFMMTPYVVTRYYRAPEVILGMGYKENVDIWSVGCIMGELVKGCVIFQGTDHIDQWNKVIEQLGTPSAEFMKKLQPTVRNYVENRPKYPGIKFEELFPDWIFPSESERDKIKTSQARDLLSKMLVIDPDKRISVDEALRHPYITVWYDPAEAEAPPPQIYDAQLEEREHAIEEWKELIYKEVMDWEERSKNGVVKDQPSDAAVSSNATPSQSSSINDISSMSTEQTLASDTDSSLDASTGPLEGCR
Test [18] has the same target. Conditions: at 10 µM.
Test [19] has as its target Mitogen-activated protein kinase 10 (Homo sapiens) (UniProt P53779). Conditions: at 1 µM.
The target of test [20] is Insulin receptor (Homo sapiens) (UniProt P06213). Conditions: at 10 µM. The source holds these as a separate data set.

Sequence of Insulin receptor (Homo sapiens) (P06213 28-758 limits assumed): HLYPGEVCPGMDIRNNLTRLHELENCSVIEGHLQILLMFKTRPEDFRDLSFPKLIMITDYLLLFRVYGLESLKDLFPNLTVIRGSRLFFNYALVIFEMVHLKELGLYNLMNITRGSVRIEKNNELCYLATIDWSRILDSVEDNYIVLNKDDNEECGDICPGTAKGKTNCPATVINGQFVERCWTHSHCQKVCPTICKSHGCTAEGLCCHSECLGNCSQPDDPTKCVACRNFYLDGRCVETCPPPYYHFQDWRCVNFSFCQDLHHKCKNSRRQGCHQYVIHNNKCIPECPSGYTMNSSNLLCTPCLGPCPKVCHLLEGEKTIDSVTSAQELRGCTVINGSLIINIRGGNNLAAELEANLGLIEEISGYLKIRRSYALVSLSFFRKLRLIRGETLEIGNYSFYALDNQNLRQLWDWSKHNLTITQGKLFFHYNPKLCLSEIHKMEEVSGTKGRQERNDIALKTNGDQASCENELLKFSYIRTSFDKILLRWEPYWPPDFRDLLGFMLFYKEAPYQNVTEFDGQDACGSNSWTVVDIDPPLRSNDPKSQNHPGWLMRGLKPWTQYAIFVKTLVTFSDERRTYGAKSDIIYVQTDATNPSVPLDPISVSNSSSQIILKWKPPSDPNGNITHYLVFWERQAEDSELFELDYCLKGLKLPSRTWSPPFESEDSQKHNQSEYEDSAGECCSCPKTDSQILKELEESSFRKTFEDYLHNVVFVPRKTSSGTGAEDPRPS
Sequence of Insulin receptor (Homo sapiens) (P06213 763-1382 limits assumed): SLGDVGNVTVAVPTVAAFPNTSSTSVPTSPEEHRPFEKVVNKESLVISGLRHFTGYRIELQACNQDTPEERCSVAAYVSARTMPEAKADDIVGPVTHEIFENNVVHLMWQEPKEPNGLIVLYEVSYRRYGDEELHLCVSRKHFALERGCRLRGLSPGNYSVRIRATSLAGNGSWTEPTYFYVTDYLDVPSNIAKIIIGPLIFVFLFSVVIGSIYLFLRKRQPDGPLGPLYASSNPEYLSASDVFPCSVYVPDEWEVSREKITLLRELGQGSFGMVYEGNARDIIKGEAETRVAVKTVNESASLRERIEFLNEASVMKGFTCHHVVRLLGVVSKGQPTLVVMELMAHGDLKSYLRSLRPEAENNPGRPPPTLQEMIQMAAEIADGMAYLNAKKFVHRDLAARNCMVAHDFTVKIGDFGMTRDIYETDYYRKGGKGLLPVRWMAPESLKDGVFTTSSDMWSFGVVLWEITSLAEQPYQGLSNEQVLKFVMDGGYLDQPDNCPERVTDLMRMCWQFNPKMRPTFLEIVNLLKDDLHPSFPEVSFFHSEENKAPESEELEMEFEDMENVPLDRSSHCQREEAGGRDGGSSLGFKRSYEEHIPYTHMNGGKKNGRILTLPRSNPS
Sequence of Mitogen-activated protein kinase 10 (Homo sapiens) (P53779 whole entry): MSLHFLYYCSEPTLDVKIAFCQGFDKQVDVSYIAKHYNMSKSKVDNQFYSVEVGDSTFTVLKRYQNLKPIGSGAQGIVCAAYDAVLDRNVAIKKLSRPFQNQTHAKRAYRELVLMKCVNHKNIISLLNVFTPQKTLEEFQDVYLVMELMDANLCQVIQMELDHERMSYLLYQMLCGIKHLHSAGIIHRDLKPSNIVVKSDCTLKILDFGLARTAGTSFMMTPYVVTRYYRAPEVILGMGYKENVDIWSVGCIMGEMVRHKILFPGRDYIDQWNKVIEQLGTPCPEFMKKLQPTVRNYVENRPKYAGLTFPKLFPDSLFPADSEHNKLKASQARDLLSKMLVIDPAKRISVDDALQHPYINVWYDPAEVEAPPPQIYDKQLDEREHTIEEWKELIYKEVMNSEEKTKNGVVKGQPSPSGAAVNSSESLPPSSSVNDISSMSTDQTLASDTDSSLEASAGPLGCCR

In the case of `CO[C@@H]1[C@H](N(C)C(=O)c2ccccc2)C[C@H]2O[C@]1(C)n1c3ccccc3c3c4c(c5c6ccccc6n2c5c31)C(=O)NC4`, the residual activity in test [1] was determined as 80%; in test [2] it was 72%; in [3], 85%; in [4], 74%; in test [5] it was 53%; in test [6] it was 47%. In addition, the residual activity in test [7] stood at 98%; in test [8], 57%; in [9] it was 56%; in test [10], 31%; in [11], 7%; in test [12] it was 2%. For the same compound, the residual activity in test [13] was 1%; in test [14], 1%; in [15], 92%; in test [16], 67%; in test [17] it was 99%; in test [18] it was 91%. Also, the residual activity in [19] stood at 50%.
As to `O=c1cc(-c2cccc3c2Sc2ccccc2S3)oc(N2CCOCC2)c1`, the residual activity stood at 136% in [20]; 98% in test [1]; 99% in test [2]; 102% in test [3]; 100% in test [5]; 98% in test [6]. The residual activity came out at 119% in test [7]; 96% in test [8]; 105% in [9]; 99% in test [10]; 98% in test [11]; 111% in test [12]. In addition, the residual activity in test [13] came out at 114%; in test [14], 113%; in test [15], 108%; in [16] it was 97%; in test [17], 103%; in test [18] it was 100%. Also, the residual activity in test [19] was 91%.
Take `Cc1cncc2cccc(S(=O)(=O)N3CCCN(C(=O)CN)C[C@H]3C)c12`: the residual activity came to 70% in [20]; 97% in test [1]; 76% in test [2]; 82% in [3]; 67% in test [4]; 92% in test [13]. Besides, the residual activity was found to be 95% in [15], 82% in test [16], 79% in test [18] and 72% in [19].
In the case of `Oc1n[nH]c2nnc(-c3c(-c4ccccc4)nn4ccccc34)cc12`, the residual activity came out at 12% in [20]; 89% in test [1]; 75% in [2]; 99% in test [3]; 103% in test [4]; 75% in test [5]. In addition, the residual activity is 89% in test [6]; 25% in [7]; 2% in [8]; 99% in [9]; 102% in [10]; 99% in [11]. The residual activity stood at 102% in test [12]; 104% in [13]; 100% in test [14]; 96% in test [15]; 87% in test [16]; 93% in test [17]. The residual activity in test [18] amounted to 92%; in test [19], 52%.
For `Nc1nc(Nc2ccc(S(N)(=O)=O)cc2)nn1C(=S)Nc1c(F)cccc1F`, the residual activity came out at 8% in test [3]; 16% in [4]; 8% in test [5]; 0% in test [6]; 44% in test [9]; 3% in test [10]. The residual activity in [11] turned out to be 2%; in test [12] it was 0%; in test [13], 0%; in test [14], 2%; in test [15] it was 88%; in test [16], 84%. Also, the residual activity in [17] turned out to be 71%; in test [18], 19%; in test [19], 35%.
Turning to `Cc1cc(Nc2nc(-c3ccccc3)nc3ccccc23)n[nH]1`, the residual activity in test [20] stood at 5%; in [1] it was 36%; in test [2], 7%; in [3], 69%; in test [4], 23%; in test [5], 45%. Moreover, the residual activity in test [6] came to 12%; in test [7] it was 8%; in test [8] it was 1%; in [9], 5%; in test [10], 0%; in [11], 14%. In addition, the residual activity came out at 1% in test [12]; 41% in test [13]; 5% in test [14]; 94% in test [15]; 71% in test [16]; 66% in [18]. The residual activity in test [19] amounted to 51%.
